Test results from PubChem BioAssay.
The source made the active and inactive calls.

Key:
[1] = tested on: PRMT1 (protein arginine N-methyltransferase 1); assay: small molecules binding arginine methyltransferase PRMT1 – biochemical, small-molecule microarray, 635 nm fluorescence, primary screen (AID 1088); conditions: higher = more signal;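 note: binding of Prmt1 protein to compounds spotted on small-molecule microarray slides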
[2] = growth effects on S. cerevisiae YJM789 – YJM789 clinical isolate, OD600, 24 h, basal, primary screen (AID 1089); conditions: higher = more signal, called active from +8 up or from −8 down;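 note: growth of clinical yeast isolate S. cerevisiae YJM 789 seeded 1000 cells per well; test concentration not given here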
[3] = S. pombe growth modifiers, basal conditions – strain 972, OD600, 24 h, no modulator, primary screen (AID 1090);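 note: basal condition with compound alone and no growth modifier present; test concentration not given here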; conditions: S. pombe 972 growth, higher = more signal, called active from +8 up or from −8 down
[4] = budding yeast growth modifiers under rapamycin – strain BY4716, OD600, 96 h, primary screen (AID 1091); note: test concentration not given here; conditions: S. cerevisiae BY4716 + rapamycin, higher = more signal, called active from +8 up or from −8 down
[5] = target: Torsin-1A-interacting protein 2 (Homo sapiens) (UniProt Q8NFQ8); assay: small molecules binding lysate-expressed LULL1 – cell lysate, human LULL1 lysate, 635/667 nm fluorescence, primary screen (AID 1092); conditions: small-molecule microarray, hLULL1 lysate binding, 635 nm fluorescence; higher = more signal;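 note: probe is lysate of COS7 cells overexpressing human LULL1; score merges per-feature 667 nm fluorescence with signal-to-noise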
[6] = optical density change of DRC41 E. coli – strain DRC41, OD650, 24 h, E. coli filamentation project, primary screen (AID 1093);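 note: MC1000 strain lacking acrAB efflux and sulA so SOS filamentation is blocked; test concentration not given here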; conditions: E. coli DRC41 growth, higher = more signal, called active from +8 up or from −8 down
[7] = probe aLefty2 binding to arrayed compounds – biochemical, biotinylated probe, 635/667 nm fluorescence, primary screen (AID 1094); conditions: small-molecule microarray, higher = more signal;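 note: score merges spot fluorescence near 667 nm with spot signal-to-noise ratio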
[8] = tested on: Noggin (protein binding on small-molecule microarray); assay: small molecules binding Noggin protein – biochemical, 635/667 nm fluorescence, primary screen (AID 1095); conditions: 635 nm fluorescence, higher = more signal;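 note: score merges 667 nm feature fluorescence with signal to noise over triplicate slides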
[9] = target: Neurogenic locus notch homolog protein 3 (Homo sapiens) (UniProt Q9UM47); assay: small molecules binding NOTCH3 protein – biochemical, 635/667 nm fluorescence, primary screen (AID 1096); conditions: small-molecule microarray, 635 nm fluorescence, higher = more signal
[10] = probe aEGFR binding to arrayed compounds – biochemical, biotinylated probe, 635/667 nm fluorescence, primary screen (AID 1097); conditions: small-molecule microarray, higher = more signal;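 note: probe is a biotinylated anti-EGFR antibody binding compounds printed on slides; score combines fluorescence near 667 nm and signal to noise of each spot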

Neurogenic locus notch homolog protein 3 (Homo sapiens), sequence (Q9UM47 whole entry, looked up): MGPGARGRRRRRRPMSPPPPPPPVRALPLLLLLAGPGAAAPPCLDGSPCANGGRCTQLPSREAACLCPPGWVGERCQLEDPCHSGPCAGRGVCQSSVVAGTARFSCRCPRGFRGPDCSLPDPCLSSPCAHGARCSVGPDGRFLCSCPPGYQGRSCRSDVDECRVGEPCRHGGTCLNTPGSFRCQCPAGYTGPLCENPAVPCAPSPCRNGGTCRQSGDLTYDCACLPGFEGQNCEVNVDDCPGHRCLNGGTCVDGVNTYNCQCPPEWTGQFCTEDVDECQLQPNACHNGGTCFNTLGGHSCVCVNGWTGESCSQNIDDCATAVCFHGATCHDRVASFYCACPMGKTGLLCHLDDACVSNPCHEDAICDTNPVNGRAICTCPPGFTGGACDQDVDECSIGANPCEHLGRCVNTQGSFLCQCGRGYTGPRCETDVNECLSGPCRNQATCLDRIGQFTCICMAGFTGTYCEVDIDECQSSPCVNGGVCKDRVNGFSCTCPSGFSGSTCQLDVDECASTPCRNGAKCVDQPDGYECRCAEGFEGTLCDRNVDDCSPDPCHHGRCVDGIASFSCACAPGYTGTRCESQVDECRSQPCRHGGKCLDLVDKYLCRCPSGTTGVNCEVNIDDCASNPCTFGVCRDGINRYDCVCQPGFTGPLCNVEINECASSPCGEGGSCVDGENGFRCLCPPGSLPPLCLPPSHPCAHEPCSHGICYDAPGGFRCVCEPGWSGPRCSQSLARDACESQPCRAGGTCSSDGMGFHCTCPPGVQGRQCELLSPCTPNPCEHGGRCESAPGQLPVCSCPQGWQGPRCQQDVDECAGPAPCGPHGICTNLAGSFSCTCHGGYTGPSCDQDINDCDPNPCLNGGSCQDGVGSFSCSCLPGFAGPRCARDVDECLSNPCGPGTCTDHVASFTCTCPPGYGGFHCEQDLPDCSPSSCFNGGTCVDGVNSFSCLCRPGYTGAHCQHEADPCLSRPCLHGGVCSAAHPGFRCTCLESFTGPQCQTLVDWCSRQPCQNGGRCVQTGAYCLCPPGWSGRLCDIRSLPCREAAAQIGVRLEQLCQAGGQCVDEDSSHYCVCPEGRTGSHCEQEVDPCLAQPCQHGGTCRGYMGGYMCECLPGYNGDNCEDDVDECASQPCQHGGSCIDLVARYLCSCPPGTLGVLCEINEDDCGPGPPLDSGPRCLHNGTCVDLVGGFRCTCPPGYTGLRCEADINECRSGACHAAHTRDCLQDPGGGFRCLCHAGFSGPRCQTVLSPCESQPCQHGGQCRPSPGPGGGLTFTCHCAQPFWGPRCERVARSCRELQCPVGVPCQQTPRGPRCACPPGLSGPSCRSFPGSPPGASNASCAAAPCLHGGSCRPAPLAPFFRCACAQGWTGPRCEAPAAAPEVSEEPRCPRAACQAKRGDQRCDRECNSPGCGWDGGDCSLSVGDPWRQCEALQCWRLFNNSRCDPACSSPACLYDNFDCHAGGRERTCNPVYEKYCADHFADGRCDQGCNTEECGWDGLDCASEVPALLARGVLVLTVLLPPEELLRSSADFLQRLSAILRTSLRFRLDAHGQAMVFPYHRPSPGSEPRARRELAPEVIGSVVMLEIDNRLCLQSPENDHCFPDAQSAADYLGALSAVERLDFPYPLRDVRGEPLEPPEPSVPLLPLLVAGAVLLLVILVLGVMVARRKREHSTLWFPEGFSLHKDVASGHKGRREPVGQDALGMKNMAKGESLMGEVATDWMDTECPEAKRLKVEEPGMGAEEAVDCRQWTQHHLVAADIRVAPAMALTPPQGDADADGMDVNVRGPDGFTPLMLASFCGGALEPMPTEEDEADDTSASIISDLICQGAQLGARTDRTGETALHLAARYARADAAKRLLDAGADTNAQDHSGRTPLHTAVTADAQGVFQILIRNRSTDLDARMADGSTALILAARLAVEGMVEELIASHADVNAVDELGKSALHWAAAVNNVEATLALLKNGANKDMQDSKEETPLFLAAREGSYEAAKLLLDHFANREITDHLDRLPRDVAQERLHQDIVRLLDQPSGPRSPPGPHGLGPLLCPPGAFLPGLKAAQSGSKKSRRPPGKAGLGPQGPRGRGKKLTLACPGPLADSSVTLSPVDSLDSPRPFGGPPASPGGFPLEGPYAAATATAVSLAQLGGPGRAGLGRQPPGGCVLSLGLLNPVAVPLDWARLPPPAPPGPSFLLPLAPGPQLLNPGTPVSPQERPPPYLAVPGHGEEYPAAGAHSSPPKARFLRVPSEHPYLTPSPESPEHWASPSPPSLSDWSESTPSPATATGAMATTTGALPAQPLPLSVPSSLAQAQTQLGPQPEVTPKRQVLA
Torsin-1A-interacting protein 2 (Homo sapiens), sequence (Q8NFQ8 whole entry, looked up): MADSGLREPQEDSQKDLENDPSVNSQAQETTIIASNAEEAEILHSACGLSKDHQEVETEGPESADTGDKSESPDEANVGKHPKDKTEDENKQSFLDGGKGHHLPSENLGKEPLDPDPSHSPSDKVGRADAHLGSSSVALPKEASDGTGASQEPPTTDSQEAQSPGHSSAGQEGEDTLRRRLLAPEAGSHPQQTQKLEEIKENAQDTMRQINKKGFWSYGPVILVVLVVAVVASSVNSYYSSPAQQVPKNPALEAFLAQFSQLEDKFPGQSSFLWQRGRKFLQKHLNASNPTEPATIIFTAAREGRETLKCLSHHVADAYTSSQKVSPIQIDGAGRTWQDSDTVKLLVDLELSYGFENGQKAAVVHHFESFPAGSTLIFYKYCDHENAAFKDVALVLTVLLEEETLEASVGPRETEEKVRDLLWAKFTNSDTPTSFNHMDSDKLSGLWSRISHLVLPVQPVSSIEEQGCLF

## [N-]=[N+]=NCc1ccccc1C[C@]1(C(=O)NCc2ccccc2)COC(c2ccc(OCCCO)cc2)=N1
[1]
  composite z-score: 1.01
[2]
  z-score: 1.67 (inactive)
[3]
  z-score: 0.816 (inactive)
[4]
  z-score: 36 (active)
[5]
  composite z-score: 3.12
[6]
  z-score: 1.21 (inactive)
[7]
  composite z-score: -0.0438
[8]
  composite z-score: 0.0869
[9]
  composite z-score: -0.146
[10]
  composite z-score: -0.0828

## COc1ccc(C#Cc2ccc3c(c2)[C@]2(C(=O)N3)[C@H](c3ccc(OCCO)cc3)N3[C@H](c4ccccc4)[C@H](c4ccccc4)OC(=O)[C@H]3[C@@H]2C(=O)Nc2nc3ccccc3s2)cc1
[1]
  composite z-score: 1.54
[2]
  z-score: 2 (inactive)
[3]
  z-score: 0.831 (inactive)
[4]
  z-score: 1.44 (inactive)
[5]
  composite z-score: 3.02
[6]
  z-score: 2.4 (inactive)
[7]
  composite z-score: 0.135
[8]
  composite z-score: 0.57
[9]
  composite z-score: 1.12
[10]
  composite z-score: 0.238

## C[N+](C)(C)CCCC[C@@H]1NC(=O)[C@H]2C[C@@H](C(=O)O)[C@@H](c3cccc(OCCO)c3)N2C1=O
[1]
  composite z-score: 1.54
[2]
  z-score: -1.28 (inactive)
[3]
  z-score: -0.362 (inactive)
[4]
  z-score: -0.498 (inactive)
[5]
  composite z-score: 3.79
[6]
  z-score: 0.0136 (inactive)
[7]
  composite z-score: 1.5
[8]
  composite z-score: 1.83
[9]
  composite z-score: 1.1
[10]
  composite z-score: 1.06

## C=C(C)[C@@H]1CC=C(C(O)C2C=CC3C(=O)N(Cc4ccccc4)C(=O)C3N2n2cnnc2)CC1 (stereo not given in full)
[1]
  composite z-score: -0.0461
[2]
  z-score: -0.542 (inactive)
[3]
  z-score: 0.312 (inactive)
[4]
  z-score: 0.112 (inactive)
[5]
  composite z-score: 1.3
[6]
  z-score: -0.0792 (inactive)
[7]
  composite z-score: 0.0864
[8]
  composite z-score: -0.305
[9]
  composite z-score: -0.191
[10]
  composite z-score: -0.161

## O=C1OCCC/C=C\[C@H]2OC34C=CCN(CCN5CCOCC5)C(=O)[C@H]3N(CCO)C(=O)[C@@H]4C12 (stereo not given in full)
[1]
  composite z-score: -0.833
[2]
  z-score: 0.14 (inactive)
[3]
  z-score: 0.774 (inactive)
[4]
  z-score: -0.131 (inactive)
[5]
  composite z-score: -0.534
[6]
  z-score: 1 (inactive)
[7]
  composite z-score: -0.18
[8]
  composite z-score: -0.915
[9]
  composite z-score: -1.23
[10]
  composite z-score: -0.244

## COc1ccc([Si](C)(C)[C@@H]2[C@@H](CCO)O[C@]3(C(=O)N(Cc4ccccc4)c4ccc(N(C=O)c5ccccc5)cc43)[C@H]2C)cc1
[1]
  composite z-score: 1.28
[2]
  z-score: 0.697 (inactive)
[3]
  z-score: 1.56 (inactive)
[4]
  z-score: 7.37 (inactive)
[5]
  composite z-score: 1.33
[6]
  z-score: 0.329 (inactive)
[7]
  composite z-score: -0.0479
[8]
  composite z-score: 0.0182
[9]
  composite z-score: 0.718
[10]
  composite z-score: -0.189

## C=CCNC(=O)[C@@H]1[C@H]2C(=O)O[C@H](c3ccccc3)[C@H](c3ccccc3)N2[C@H](c2ccccc2OCCO)[C@@]12C(=O)N(C(=O)OCCOC)c1ccc(C#CCC(C(=O)OC)C(=O)OC)cc12
[1]
  composite z-score: 1.53
[2]
  z-score: 1.38 (inactive)
[3]
  z-score: 2.06 (inactive)
[4]
  z-score: 6.46 (inactive)
[5]
  composite z-score: 3.56
[6]
  z-score: 0.221 (inactive)
[7]
  composite z-score: 0.891
[8]
  composite z-score: 1.9
[9]
  composite z-score: 1.07
[10]
  composite z-score: 0.573

## COc1ccc([Si](C)(C)[C@H]2[C@H](CC(=O)N3Cc4ccccc4C[C@H]3CO)O[C@@]3(C(=O)N(Cc4cccc(I)c4)c4ccccc43)[C@@H]2C)cc1
[1]
  composite z-score: 1.55
[2]
  z-score: -0.413 (inactive)
[3]
  z-score: 0.603 (inactive)
[4]
  z-score: 2.75 (inactive)
[5]
  composite z-score: -0.48
[6]
  z-score: 1.2 (inactive)
[7]
  composite z-score: -0.119
[8]
  composite z-score: 2.05
[9]
  composite z-score: 0.863
[10]
  composite z-score: -0.0758

## CN(C)CCCC[C@@H]1NC(=O)[C@H]2C[C@@H](C(=O)NCCCCCNC(=O)CS)[C@@H](c3ccc(O)cc3)N2C1=O
[1]
  composite z-score: -0.97
[2]
  z-score: 0.428 (inactive)
[3]
  z-score: -0.578 (inactive)
[4]
  z-score: -0.52 (inactive)
[5]
  composite z-score: 0.134
[6]
  z-score: 0.702 (inactive)
[7]
  composite z-score: 0.0601
[8]
  composite z-score: -0.673
[9]
  composite z-score: -0.0464
[10]
  composite z-score: -0.167

## O=C(NCc1ccccc1)[C@@H]1c2ccccc2C(=O)N(Cc2cc(F)cc(C(F)(F)F)c2)[C@H]1c1ccc(CO)cc1
[1]
  composite z-score: 1.49
[2]
  z-score: 0.314 (inactive)
[3]
  z-score: 0.252 (inactive)
[4]
  z-score: -0.319 (inactive)
[5]
  composite z-score: 2.82
[6]
  z-score: 0.387 (inactive)
[7]
  composite z-score: -0.103
[8]
  composite z-score: 0.561
[9]
  composite z-score: 0.791
[10]
  composite z-score: 0.021
